# Laboratory results from PubChem BioAssay (NCI).
# Values joined by “and” are separate entries in the source; they are usually repeats but may differ in a detail not shown here. Equal entries are not always repeated. Compounds without any hit were thinned out: in the full panel of roughly 79,000, 15% have a hit. Where a structure was tested more than once in an assay, its records may differ in their call. Active and inactive are the calls of the source. Rule as the data show it: active = growth inhibition above about 70%; inactive = the rest.
# Assay: NCI Yeast Anticancer Drug Screen. Data for the mec2-1 strain (AID 157)
# Settings: S. cerevisiae mec2-1 strain, at 50.0 µM, stronger effect = higher value
# Method in brief: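 Cells of the genetically defined mec2-1 yeast strain are incubated with test compound. Inhibition of growth is calculated against vehicle-treated controls.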
row,SMILES,growth inhibition
1,CN(C)c1ccc(C2CC(C)(O)Oc3cc4c(cc32)OCO4)cc1 (stereo not drawn),14.3% (inactive)
2,O=P(NC1CCCCC1)(OCc1ccccc1)OCc1ccccc1,23.6% (inactive)
3,COc1oc(C(=O)NC2CCCCC2)c(-c2ccc(Cl)cc2)c1S(=O)(=O)c1ccccc1,78.8% (active)
4,C[Si](C)(C)/C=C/CCNC(C#N)c1ccccc1 (stereo not drawn),91.8% (active)
5,CCOc1ccc(NC(=O)C2=C(C)NC(C)=C(C(=O)Nc3ccc(OCC)cc3)C2c2cccc([N+](=O)[O-])c2)cc1,34.6% (inactive)
6,CN(C)CCOC1(Cc2ccc(F)cc2)CCC(C(C)(C)C)CC1 (stereo not drawn),18.8% (inactive) and 99.2% (active)
7,CC1(C)CC(=O)C(/C=N/c2nc(-c3ccccc3)cs2)=C(O)C1,20.1% (inactive)
8,CC(=O)Nc1ccc2c(c1)Cc1cc(N=C3C=CC(=O)O3)ccc1-2,15.8% (inactive)
9,O=C1C=C(Cl)C(=O)C(c2ccc(Cl)cc2)=C1,92.5% (active)
10,CNCCCNc1c2ccccc2nc2cccc([N+](=O)[O-])c12,91% (active)
11,CCCCCCCCCCCC(O)S(=O)(=O)O (stereo not drawn),37.9% (inactive)
12,CC(C)OC(=O)c1ccc(CCc2cc(O)c(Br)cc2O)cc1,91.2% (active)
13,CCc1cc(O)c(Cl)c(C)c1Cl,34.9% (inactive)
14,CSc1nc(C)c(CCOC(C)=O)c(N=P(c2ccccc2)(c2ccccc2)c2ccccc2)n1,94.3% (active)
15,CS(=O)(=O)SCc1ccc([N+](=O)[O-])cc1,98% (active)
16,COC1=C(OC)C(=O)C(Sc2ccc3ccccc3c2)=CC1=O,93.3% (active)
17,COc1nc2c(c(=O)n1C)N=C(c1ccccc1)[C@H](C(CC(=O)c1ccccc1)c1ccccc1)C(c1ccccc1)N2 (stereo partly drawn),61.5% (inactive)
18,Cc1cc(-c2cc(C)c(O)c(C(C)(C)C)c2)cc(C(C)(C)C)c1O,65.3% (inactive) and 61.5% (inactive)
19,Nc1cc(N)c(N=Nc2cccc3c(S(=O)(=O)O)cccc23)cc1N=Nc1cc([N+](=O)[O-])ccc1O,4.9% (inactive)

row,SMILES,growth inhibition
1,Nc1ccc(F)cc1S,85.8% (active)
2,Brc1ccccc1-c1ncc(-c2ccccc2)o1,47.1% (inactive)
3,COc1cc(C2SCC(=O)N2c2ccc(-c3ccc(-n4c(-c5ccccc5)nc5ccccc5c4=O)cc3)cc2)ccc1O (stereo not drawn),34% (inactive)
4,Nc1ncnc2c1ncn2C1OC(CO)CC1O (stereo not drawn),88% (active) and -5.4% (inactive) and 76.5% (active)
5,COc1cc(CSc2ccc(O)cc2)cc(O)c1O,54.1% (inactive)
6,CCOC(=O)C1N=[N+](c2ccccc2)C(=O)/C1=C\n1c(=S)[nH]c2ccc([N+](=O)[O-])cc21 (stereo not drawn),17.2% (inactive)
7,CNC(=O)OCc1c(COC(=O)NC)c2n(c1C)-c1ccc(OC)cc1CCC2,89.1% (active)
8,O=C(NNc1ccccc1)c1ccc(Cl)c(Cl)c1,40.9% (inactive)
9,Cc1ccc(CC2(OCCN(C)C)CCC(C(C)(C)C)CC2)cc1 (stereo not drawn),98.5% (active) and 99.3% (active)
10,C[C@]12CC[C@H](O)CC1=CC[C@@H]1C2CC[C@]2(C)C(=O)NC(=O)CC12 (stereo partly drawn),77.9% (active)
11,CCCC/C=C/C(C)(C(=O)OCC)C(=O)OCC,26.9% (inactive)
12,CCc1c(Cl)c(C)cc(O)c1Cl,84.7% (active)
13,O=C(/C=C(/c1ccccc1)N1CCCCC1)c1ccccc1,53% (inactive)
14,CCCC(=O)Oc1ccc(/C=N/NC(N)=S)nc1,75.2% (active)
15,CCc1nc2ccc(NCCN(C)C)c3c(=O)c4ccccc4n1c23,20.1% (inactive)
16,Cc1sc2ccc3ccccc3c2[n+]1C,85.8% (active) and 91.7% (active)
17,COc1c(O)c(C=O)c(Br)c(C=O)c1O,82.1% (active)
18,Cc1ccc(Cl)cc1NC(=O)OCCN(C)C(=O)Nc1cc(Cl)ccc1C,61% (inactive)
19,Cc1nc2ccccc2nc1NNc1ccccc1,41.6% (inactive)
